In PubChem BioAssay (NCI):
This is part of a sample that, as a whole, favours compounds with a hit. Of some 79,000 tested, about 15% had one in any assay. Unmarked numbers belong to inactive results. Calls of active or inactive are those of the source. No stated cut-off is given here; in the data, active means growth inhibition above about 70%; inactive means the rest.

Experiments:
[1] = NCI Yeast Anticancer Drug Screen. Data for the rad50 strain (AID 155);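 further: 0% = growth of vehicle-only cultures of the same strain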; details: S. cerevisiae rad50 strain growth inhibition, stronger effect = higher value
In short: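 A DNA repair-deficient yeast mutant serves as the test organism; compound-induced growth inhibition is calculated against vehicle-treated cells.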

[2] = NCI Yeast Anticancer Drug Screen. Data for the mec2-1 strain (AID 157); details: S. cerevisiae mec2-1 strain, stronger effect = higher value
In short: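 Cells of the genetically defined mec2-1 yeast strain are incubated with test compound. Inhibition of growth is calculated against vehicle-treated controls.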

[3] = NCI Yeast Anticancer Drug Screen. Data for the sgs1 mgt1 strain (AID 161);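 further: 0% = growth of cultures given vehicle only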; details: S. cerevisiae sgs1 mgt1 strain, stronger effect = higher value
In short: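 Inhibition of yeast growth, normalised to vehicle-treated controls, is reported for a strain bearing genetic alterations in DNA damage repair.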

[4] = NCI Yeast Anticancer Drug Screen. Data for the cln2 rad14 strain (AID 165);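 further: 0% = growth equal to vehicle treated cultures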; details: S. cerevisiae cln2 rad14 strain, stronger effect = higher value
In short: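 The screen exposed genetically defined yeast (cln2 rad14) to test compounds and scored growth inhibition relative to vehicle-treated controls.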

[5] = NCI Yeast Anticancer Drug Screen. Data for the bub3 strain (AID 167); details: S. cerevisiae bub3 mutant strain, stronger effect = higher value
In short: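 Inhibition values come from growth of compound-treated mutant yeast normalised to vehicle-treated controls.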

[6] = NCI Yeast Anticancer Drug Screen. Data for the mlh1 rad18 strain (AID 175); details: S. cerevisiae mlh1 rad18 strain growth inhibition, stronger effect = higher value
In short: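 Compound-treated yeast growth, normalised to vehicle controls. Strain bears defined DNA repair mutations.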

[7] = at 5.0 µM (retest, dose inferred, filed as 0.5)
[8] = at 50.0 µM (retest, dose inferred, filed as 5.0)

Structure (SMILES) | growth inhibition [1, 7] | growth inhibition [1, 8] | growth inhibition ([1]; at 50.0 µM) | growth inhibition [2, 7] | growth inhibition [2, 8] | growth inhibition ([2]; at 50.0 µM) | growth inhibition [3, 7] [%] | growth inhibition [3, 8] | growth inhibition ([3]; at 50.0 µM) | growth inhibition [4, 7] | growth inhibition [4, 8] | growth inhibition ([4]; at 50.0 µM) | growth inhibition [5, 7] | growth inhibition [5, 8] | growth inhibition ([5]; at 50.0 µM) | growth inhibition [6, 7] | growth inhibition [6, 8] | growth inhibition ([6]; at 50.0 µM)
O=C(O)CCn1c2ccccc2c2ccccc21 | 6% | 45% | 24.6% | -13% | 52% | 36.4% | -1 | 68% | 40.5% | -10% | 42% | 15.1% | -6% | 61% | 55.5% | -4% | 49% | 66%
CCN(CC)CCOC(=O)c1ccc(N=Nc2ccc(O)c3ccccc23)cc1 | 0% | 99% (active) | 98.8% (active) | 4% | 100% (active) | 99.1% (active) | 6 | 99% (active) | 99% (active) | 6% | 99% (active) | 86.8% (active) | -2% | 99% (active) | 41.1% | -7% | 99% (active) | 99% (active)
O=c1oc2c3ccc4ccccc4c3n(CCCN3CCCCC3)c2c2ccccc12 | 81% (active) | 81% (active) | 54.4% | 17% | 17% | 82.8% (active) | 35 | 35% | 87.4% (active) | 27% | 27% | 76% (active) | -4% | -4% | 84.8% (active) | -13% | -13% | 87.3% (active)
OC(Cc1ccccc1)(Cc1ccccc1)c1ccccc1 | 20% | 98% (active) | 88.5% (active) | 13% | 99% (active) | 78.2% (active) | -3 | 99% (active) | 78% (active) | 3% | 98% (active) | 93.9% (active) | -14% | 97% (active) | 88.3% (active) | -6% | 99% (active) | 96% (active)
S=c1[nH]nc(Nc2ccccc2Cl)s1 | 17% | 3% | 57.5% | -21% | -8% | 32.4% | -4 | 15% | 79.8% (active) | 23% | 22% | 43.2% | 1% | 19% | 57% | -7% | -8% | 47.9%
O=[N+]([O-])c1cc(Br)cc(Br)c1O | -2% | 19% | 61.6% | 18% | 45% | 49.6% | 10 | 38% | 40.4% | 20% | 41% | 82.7% (active) | -7% | 30% | 75.8% (active) | 2% | 56% | 68.4%
Clc1ccc(N2CCN(CCCN3CCN(c4ccc(Cl)cc4)CC3)CC2)cc1 | -2% | 29% | 67.9% | -6% | 35% | 18.5% | -14 | 74% (active) | 81.2% (active) | -3% | 30% | 6.25% | -3% | 24% | 24.9% | 4% | 42% | 31.8%
O=C(Nc1ccc(F)cc1)N1CCCCC1 | 41% | 43% | 8.15% | 36% | 29% | 47% | 40 | 42% | 36.9% | 29% | 31% | 9.25% | 41% | 70% (active) | 17.3% | 43% | 39% | 33.1%
C1C[OH+]CC[OH+]CCNCC[OH+]CC[OH+]CCN1.[Cl-].[Pt+4] | 34% | 34% | 86.8% (active) | 34% | 34% | 87.4% (active) | 29 | 29% | 84.8% (active) | 29% | 29% | 87.1% (active) | 10% | 10% | 86.2% (active) | 43% | 43% | 84.2% (active)
c1ccc(N=Nc2ccc3ccccc3c2)cc1 | 5% | 9% | 16.1% | 16% | 10% | 11.8% | 6 | 6% | 3.65% | 1% | 4% | -5.6% | 3% | 17% | 83% (active) | 8% | 10% | 21.8%
CCCCCCCSCC1C(=O)C23CC1CCC2C12COC(O)C1C(C)(C)C(O)CC2OC3=O (configuration not stated) | -19% | 98% (active) | 91.7% (active) | 1% | 99% (active) | 92.2% (active) | -11 | 98% (active) | 92.2% (active) | 9% | 99% (active) | 90% (active) | -4% | 99% (active) | 89% (active) | -29% | 98% (active) | 63.4%
O=C(NCc1ccccc1)N1CCN(c2ccccc2)C1=O | -3% | 3% | 47% | -3% | -5% | 2.65% | -3 | -1% | -2.15% | -4% | 13% | 36.5% | 4% | 12% | 6.95% | -4% | -4% | 11.7%
N#[N+]c1c([O-])ccc2nc3ccccc3nc12 | -101% | 12% | 68.4% | -43% | -45% | 40.7% | -56 | -30% | 10.2% | -52% | -65% | -1.5% | -59% | -69% | -14.9% | -114% | -56% | 66.9%
COc1ccc(CC2c3cc4c(cc3CCN2C)OCO4)c(C=O)c1OC (configuration not stated) | -2% | -4% | 82% (active) | -1% | -1% | 86.7% (active) | -1 | -3% | 83.3% (active) | -4% | -11% | 84.7% (active) | -2% | 1% | 57.3% | -2% | -4% | -38.8%
Cc1c[nH]c(C(=O)O)c1-c1ccc2c(-c3ccccc3)nc3ccccc3n12 | 14% | 96% (active) | 82.8% (active) | 11% | 99% (active) | 91% (active) | 10 | 99% (active) | 89.4% (active) | 8% | 99% (active) | 89% (active) | 13% | 99% (active) | 85.9% (active) | 12% | 95% (active) | 91.8% (active)
Cc1cc(=O)[nH]c2cc3oc4ccccc4c3cc12 | 30% | 94% (active) | 95.2% (active) | -5% | 39% | 32.4% | 11 | 40% | 17.6% | 9% | 36% | 68.1% | -13% | 45% | 81% (active) | 23% | 80% (active) | 78.9% (active)
CCO/C=C1N=C(/C=C/c2ccc(Cl)cc2)OC/1=O | 5% | 31% | 28.4% | 7% | 13% | 32.8% | 14 | 19% | 47% | 8% | 43% | -38.7% | 14% | 29% | 22.6% | 1% | 25% | 40.8%
CCCOC(=O)C(S)C(S)C(=O)OCCC (configuration not stated) | 23% | 50% | 11.1% | 2% | 32% | 2.15% | -16 | 53% | 12.4% | 19% | 90% (active) | 40% | 5% | 94% (active) | 26.8% | 2% | 75% (active) | 48.2%
COc1ccc(Cl)c(-c2cc(OC)c(N=N/C(=N/Nc3ccc([N+](=O)[O-])cc3)c3ccc([N+](=O)[O-])cc3)cc2Cl)c1 | 95% (active) | 19% | 70.9% (active) | 98% (active) | 4% | 45.5% | 44 | -18% | 60.2% | 74% (active) | 0% | 50.2% | 99% (active) | 5% | 44.5% | 98% (active) | 17% | 76.1% (active)
